Screens (PubChem BioAssay)
D1 antag: blocks dopamine activation of the human D1 receptor; HEK293 TREx D1 cells, calcium flux, dopamine EC80; stronger effect = lower value; activity change, negative = inhibition, % at 10 µM; 3.2% of 360,000 active; AID 504652; in the data active means activity change below about -30%
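Allosteric or orthosteric antagonism assessed as attenuation of the calcium response to EC80 dopamine, added 180 s after compound, in induced HEK293 Trex D1 cells loaded with no-wash calcium dye.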
D1 potentiator: enhances dopamine response at the human D1 receptor. HEK293 TREx D1 cells, calcium flux, dopamine EC20 potentiation. potentiation, % at 10 µM. 0.036% of 360,000 active. AID 504651; in the data active means potentiation above about 30%
D1 agonist: human D1 receptor agonism; P21728; HEK293 T-REx D1 cells, calcium flux, agonist mode; activation, % at 2 µM; 1% of 360,000 active; AID 504660
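Tetracycline-induced HEK293 TREx D1 cells, force-coupled to calcium signalling, were dye-loaded with a no-wash calcium kit. Compound was pin-added after a 10 s baseline. Fluorescence was read kinetically at 1 cycle/s for 180 s, with calcium rises flagged as agonism.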
TRHR enhancer: allosteric enhancers of human TRH receptor; enhancement, % at 2 µM; P34981; TRHR cells, fluo-8 calcium fluorescence, EC20 TRH enhancement; 0.66% of 360,000 active; AID 493056; in the data active means enhancement above about 30%
Target sequence (P34981 whole entry, looked up): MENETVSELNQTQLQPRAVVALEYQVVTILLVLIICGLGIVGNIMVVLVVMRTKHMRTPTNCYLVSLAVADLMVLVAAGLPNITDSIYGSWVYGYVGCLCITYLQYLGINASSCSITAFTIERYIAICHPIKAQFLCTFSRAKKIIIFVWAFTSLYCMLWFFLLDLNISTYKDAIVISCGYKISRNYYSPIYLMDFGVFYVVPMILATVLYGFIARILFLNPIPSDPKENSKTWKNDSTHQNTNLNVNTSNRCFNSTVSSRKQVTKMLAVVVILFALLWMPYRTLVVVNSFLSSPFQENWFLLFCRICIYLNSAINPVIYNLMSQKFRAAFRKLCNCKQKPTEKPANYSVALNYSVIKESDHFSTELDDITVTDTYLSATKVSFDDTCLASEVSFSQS
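Enhancer read-out: after compound pinning and an initial kinetic agonist-mode read, an EC20 of TRH (10 nM final) was injected and fluo-8 calcium signal (Ex 480/Em 530) followed at 1 s/cycle for 100 cycles in TRHR-expressing cells.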
TRHR ag: agonists of human TRH receptor | TRHR cells, calcium flux fluo-8, FDSS agonist mode | activation, % at 2 µM | 0.18% of 360,000 active
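Agonist-mode FDSS calcium read (Ex 480/Em 530, 1 s cycles) in 1536-well TRHR cells with fluo-8 dye, after 10-cycle baseline and 23 nL compound addition; TRH at EC20 (10 nM final) added afterwards for the enhancer phase.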
Each line names hits and unclear results; the compound was inactive in the other large screens. Most compounds without a hit are left out; they make up all but 4.7% or so of the library. Unless noted, no stated cut-off is given here; in the data, active means activation above about 30%; inactive means the rest.

Cc1c(C(=O)NCC2COc3ccccc3O2)oc2ccc(S(=O)(=O)N3CC(C)CC(C)C3)cc12 (stereo not drawn)	D1 antag -31
COc1ccc(Br)cc1CN1CCN(Cc2c[nH]c3ccccc23)CC1	D1 agonist 37.8
CC(C)(C)CC(C)(C)NCC(O)COc1c(F)cc(Br)cc1F (stereo not drawn)	D1 agonist 39
Cc1nn(-c2ccccc2)c2c1C(=O)N(c1ccccc1)C(=O)C(C)(C)C2	D1 antag -40
O=C(CCn1c(=O)[nH]c2ccsc2c1=O)N1CCN(c2ccc([N+](=O)[O-])cc2)CC1	TRHR enhancer 36.2
CCc1ccc(NC(=O)C(=O)NCC(c2cccnc2)N2CCN(C)CC2)cc1 (stereo not drawn)	D1 agonist 53
CCO/C=N/c1c(C#N)c(CC#N)nn1-c1ccccc1	D1 antag -33
O=Cc1ccc(N2CCCC2)o1	none
CSc1nnc(C)c(/C=C/Nc2ccc(F)cc2)n1	D1 agonist 32
Cn1ccsc1=NC(=O)c1ccccc1F	none
O=C(Nc1ccc2oc(-c3cccnc3)nc2c1)c1ccc(-c2ccccc2OC(F)(F)F)o1	none
COc1cccc(CNC(=O)CC(c2ccc(C)cc2)N2Cc3ccccc3C2=O)c1 (stereo not drawn)	D1 antag -32
COc1ccc(S(=O)(=O)N2c3ccccc3OCC2C)cc1 (stereo not drawn)	none
Nc1ccccc1C(=O)/C=C/c1ccc2c(c1)OCO2	D1 antag -35
Brc1[nH]nc2ccccc12	D1 antag -33
CC(C)CCNC(=O)Nc1ccc2c(c1)N(Cc1ccccc1)C(=O)c1ccccc1S2	none
O=C(NCCS(=O)(=O)N1CCCCCC1)c1ccc(F)cc1	TRHR enhancer 30
COc1ccc(C)cc1-n1c(-c2ccncc2)n[nH]c1=S	D1 antag -32.5
CCCCN(Cc1ccccc1)C(=O)c1oc(=O)c2ccccc2c1-c1ccc(C)cc1	none
COc1ccc(S(=O)(=O)N2CCCC(C(=O)NCc3ccccc3)C2)cc1 (stereo not drawn)	D1 antag -31
O=C(CN1C(=O)NC2(CCCC2)C1=O)Nc1ccccc1N1CCCC1	none
Cc1cc(C)c(-c2csc(NC(=O)/C=C/c3cccs3)n2)c(C)c1	D1 antag -37
CCN(CC)C(=O)C[n+]1cccc(C(N)=O)c1	D1 antag -31
CCOc1ccc(NC(=O)Cn2cc(C(=O)c3ccccc3)c(=O)c3cc4c(cc32)OCCO4)cc1	none
COc1cccc(CNC(=O)CSc2c3c(nc4ccc(Cl)cc24)CCCC3)c1OC	none
COc1ccc(NC(=O)CN2CCN(c3ccccc3F)CC2)c(OC)c1	none
O=C(CN1CCCCCCC1)N/N=C/c1ccccc1F	D1 antag -39
Cc1nc2ccn(Cc3cccs3)c(=O)c2cc1C(=O)Nc1ccccc1	none
Cc1cc(C)cc(C(=O)Nc2ccc(-c3nc4ncccc4o3)cc2)c1	none
CCCCOc1ccc(C(=O)Nc2cccc(C)n2)cc1	none
O=[N+]([O-])c1ccc([S+](=O)([O-])N2CCN([S+](=O)([O-])c3ccc4c(c3)OCCO4)CC2)c([N+](=O)[O-])c1	none
CCCn1c(=O)c2sccc2n2c(CCCC(=O)NCCOC)nnc12	none
COc1ccc(/C=N/NC(=O)C(C)n2nnc3ccccc32)cc1OC (stereo not drawn)	D1 antag -74
COc1ccc(C(=O)Nc2cccc(C(=O)OCc3cc(=O)n4nc(C5CC5)sc4n3)c2)cc1	none
CCOC(=O)c1ccc(NC(=O)c2cnc3c(-c4ccc(F)cc4)c(C)nn3c2C)cc1	D1 antag -40
CC(C)CN(CC(C)C)S(=O)(=O)N1CCC(C(=O)NCc2cccnc2)CC1	none
O=S(=O)(Nc1cccc(C(F)(F)F)c1)c1ccc(NS(=O)(=O)c2ccc3c(c2)OCCO3)cc1	none
O=C(Nc1ccc(Nc2ccccc2)cc1)c1c(F)c(F)c(F)c(F)c1F	D1 antag -31
CCc1ccc(CNC(=O)c2cnc3sc(N(CC)CC)nn3c2=O)cc1	none
CN1CCC(OC(c2ccccc2)c2ccccc2)CC1	D1 antag -37
CCOc1ccccc1NC(=O)c1ccc(S(=O)(=O)N2CCCCC2)cc1	TRHR enhancer 32.1
C[C@H]1O[C@H](O[C@H]2[C@H](O[C@@H]3CC[C@@]4(C)C(CC[C@]5(C)C4CC=C4[C@@H]6CC(C)(C)CC[C@]6(C(=O)O[C@@H]6O[C@H](CO)[C@@H](O)[C@H](O)[C@H]6O)CC[C@]45C)C3(C)C)O[C@H](C(=O)O)[C@@H](O)[C@@H]2O)[C@@H](O)[C@@H](O)[C@@H]1O (stereo partly drawn)	none
NC(=O)NCc1ccccc1Cl	D1 antag -38
CC(=O)Nc1ccc(S(=O)(=O)NCC(=O)OCC(=O)N2CCc3ccccc32)cc1	none
COc1ccc(CSCCNC(=S)Nc2ccccc2)cc1Cl	D1 antag -33
CN(C)S(=O)(=O)c1ccc(Cl)c(NC(=O)COC(=O)CCC(=O)c2cccs2)c1	none
Cc1ccc(C(c2cc(Br)ccc2O)N2CCSCC2)cc1 (stereo not drawn)	none
Cc1ccc(N(C(C)C(=O)N2CCCC2)S(C)(=O)=O)cc1 (stereo not drawn)	D1 antag -32
CCc1ccc(NC(=O)N2CCOc3ccc(Cl)cc32)cc1	none
COc1cccc(NC(=O)CCc2c(C)nc3c4cccnc4nn3c2C)c1	none
c1ccc(CSc2nc3ncccc3[nH]2)cc1	none
O=C(Oc1ccccc1)c1cccc(COC(=O)c2cnccn2)c1	D1 antag -59
O=C(NCc1ccccc1Cl)NCc1ccccc1Cl	none
CCOC(=O)Nc1sc(C)nc1-c1ccccc1	D1 antag -49
Nc1c(C(=O)Nc2nccs2)sc2nc(-c3cccs3)cc(C(F)(F)F)c12	D1 agonist 116
NC(=O)c1cc2ccccc2oc1=NCc1ccccc1	none
COc1ccccc1OCC(=O)N(Cc1nc(-c2ccc(Cl)cc2)no1)C(C)C	D1 antag -35
COc1cccc(C(=O)Nc2ccc(C(=O)O)cc2)c1	none
CN(C)CCCn1c(SCC(=O)N2c3ccccc3Sc3ccccc32)nc2ccccc2c1=O	D1 agonist 37.8
COc1ccc(CCNC(=O)CCCn2c(=O)c3ccccc3n(CC(=O)Nc3cccc(C)c3)c2=O)cc1OC	none
